# Experimental data from the supplement of paper PMC10037445.
# Several values for one entry are separate records, joined by “and”; a condition that tells them apart may be missing. Equal values may be shown once. In all, about 2,900 compounds were measured (“NF-kB SEAP reporter activity, fold change vs agonist alone”: median about 0.99, highest 2% from about 2.6 on). This excerpt belongs to a sample that is enriched for the highest values.
# Legend:
# RAW-Dual [1] = test: NF-kB SEAP reporter activity, fold change vs agonist alone; higher = enhanced NF-kB activity
# Outline: (§1)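 Library stock was pin-tooled at 50 nL into 384-well plates of RAW-Dual macrophages (50,000 cells/well, DMEM), followed 1 h later by a PRR agonist, and the cells were kept at 37 °C, 5% CO2. Supernatant collected after 20 hours was read for IRF by QuantiLuc luminescence and for NF-κB by QuantiBlue absorbance at 620 nm. Reporter activity is fold change over agonist-alone wells, and a well counted as cytotoxic when its IncuCyte confluency was below 70% of agonist controls in both mask sets.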
# RAW-Dual [2] = test: NF-kB SEAP reporter activity, fold change vs agonist alone; cytotoxicity flag (confluency mask): not cytotoxic; higher = enhanced NF-kB activity
# Outline: as §1
# RAW-Dual [3] = test: NF-kB SEAP reporter activity, fold change vs agonist alone; cytotoxicity flag (confluency mask): cytotoxic (confluency <70% of control); higher = enhanced NF-kB activity
# Outline: as §1
# [4] = library stock concentration (final ~1000-fold dilution): 10 mM, cytotoxicity flag (confluency mask): not cytotoxic, agonist: Imiquimod (TLR7) […]
# [5] = library stock concentration (final ~1000-fold dilution): 10 mM, cytotoxicity flag (confluency mask): not cytotoxic, agonist: MPLA (TLR4) […]
# [6] = agonist: ODN 1826 (TLR9) 0.5 ug/mL
# [7] = agonist: Pam2CSK4 (TLR2/6) 0.1 ug/mL
# [8] = agonist: Pam3CSK4 (TLR2/1) 0.1 ug/mL
# [9] = library stock concentration (final ~1000-fold dilution): 10 mM, cytotoxicity flag (confluency mask): cytotoxic (confluency <70% of control), agonist: Imiquimod (TLR7) […]
# [10] = library stock concentration (final ~1000-fold dilution): 10 mM, cytotoxicity flag (confluency mask): cytotoxic (confluency <70% of control), agonist: MPLA (TLR4) […]
smiles,measurement,setting,value
CC(C)NCC(C(=O)N1CCN(c2ncnc3c2C(C)CC3O)CC1)c1ccc(Cl)cc1 (centres undefined),NF-kB SEAP reporter activity,RAW-Dual [1]; [4],1.27
same,NF-kB SEAP reporter activity,RAW-Dual [1]; [5],1.13
CC(C)NCC(C(=O)N1CCN(c2ncnc3c2C(C)CC3O)CC1)c1ccc(Cl)cc1 (centres undefined) (library stock concentration (final ~1000-fold dilution): 10 mM),NF-kB SEAP reporter activity,RAW-Dual [2]; agonist: LPS (TLR4) 0.1 ug/mL,0.942
same,NF-kB SEAP reporter activity,RAW-Dual [2]; [6],0.996
same,NF-kB SEAP reporter activity,RAW-Dual [2]; [7],1.15
same,NF-kB SEAP reporter activity,RAW-Dual [2]; [8],1.11
C=CC(=O)N1CCCC(n2nc(-c3ccc(Oc4ccccc4)cc3)c(C(N)=O)c2N)C1 (centres undefined) (library stock concentration (final ~1000-fold dilution): 10 mM),NF-kB SEAP reporter activity,RAW-Dual [2]; agonist: LPS (TLR4) 0.1 ug/mL,0.404
same,NF-kB SEAP reporter activity,RAW-Dual [2]; [6],0.546
same,NF-kB SEAP reporter activity,RAW-Dual [2]; [7],0.224
same,NF-kB SEAP reporter activity,RAW-Dual [2]; [8],0.272
C=CC(=O)N1CCCC(n2nc(-c3ccc(Oc4ccccc4)cc3)c(C(N)=O)c2N)C1 (centres undefined),NF-kB SEAP reporter activity,RAW-Dual [1]; [4],0.67
same,NF-kB SEAP reporter activity,RAW-Dual [1]; [5],0.637
Cl.NC(=O)c1cnc(NC2CCCCC2N)nc1Nc1cccc(-n2nccn2)c1 (centres undefined) (library stock concentration (final ~1000-fold dilution): 10 mM),NF-kB SEAP reporter activity,RAW-Dual [3]; agonist: LPS (TLR4) 0.1 ug/mL,0.377
same,NF-kB SEAP reporter activity,RAW-Dual [3]; [6],0.204
same,NF-kB SEAP reporter activity,RAW-Dual [3]; [7],0.315
same,NF-kB SEAP reporter activity,RAW-Dual [3]; [8],0.248
Cl.NC(=O)c1cnc(NC2CCCCC2N)nc1Nc1cccc(-n2nccn2)c1 (centres undefined),NF-kB SEAP reporter activity,RAW-Dual [1]; [9],0.258
same,NF-kB SEAP reporter activity,RAW-Dual [1]; [10],0.336
O=C(/C=C/c1ccc(CN(CCO)CCc2c[nH]c3ccccc23)cc1)NO (library stock concentration (final ~1000-fold dilution): 10 mM),NF-kB SEAP reporter activity,RAW-Dual [3]; agonist: LPS (TLR4) 0.1 ug/mL,5.57
same,NF-kB SEAP reporter activity,RAW-Dual [3]; [6],1.51
same,NF-kB SEAP reporter activity,RAW-Dual [3]; [7],1.46
same,NF-kB SEAP reporter activity,RAW-Dual [3]; [8],1.68
OCc1c[nH]c2ccccc12 (library stock concentration (final ~1000-fold dilution): 10 mM),NF-kB SEAP reporter activity,RAW-Dual [2]; agonist: LPS (TLR4) 0.1 ug/mL,1.1 and 1.21
same,NF-kB SEAP reporter activity,RAW-Dual [2]; [6],0.998 and 1.05
same,NF-kB SEAP reporter activity,RAW-Dual [2]; [7],1.03 and 1
same,NF-kB SEAP reporter activity,RAW-Dual [2]; [8],1.29 and 1.17
O=C(O)CCc1c[nH]c2ccccc12,NF-kB SEAP reporter activity,RAW-Dual [1]; [4],0.934
same,NF-kB SEAP reporter activity,RAW-Dual [1]; [5],0.964
O=C(O)CCc1c[nH]c2ccccc12 (library stock concentration (final ~1000-fold dilution): 10 mM),NF-kB SEAP reporter activity,RAW-Dual [2]; agonist: LPS (TLR4) 0.1 ug/mL,1.08
same,NF-kB SEAP reporter activity,RAW-Dual [2]; [6],1.06
same,NF-kB SEAP reporter activity,RAW-Dual [2]; [7],1.03
same,NF-kB SEAP reporter activity,RAW-Dual [2]; [8],0.898
OCc1c[nH]c2ccccc12,NF-kB SEAP reporter activity,RAW-Dual [1]; [5],1.03
O=C(/C=C/c1ccc(CN(CCO)CCc2c[nH]c3ccccc23)cc1)NO,NF-kB SEAP reporter activity,RAW-Dual [1]; [9],2.64
same,NF-kB SEAP reporter activity,RAW-Dual [1]; [10],2.71
CCOC1OC(=O)CC1NC(=O)C1CCCN1C(=O)C(NC(=O)c1ccc(N)c(Cl)c1)C(C)(C)C (centres undefined),NF-kB SEAP reporter activity,RAW-Dual [1]; [4],0.911
same,NF-kB SEAP reporter activity,RAW-Dual [1]; [5],0.995
CCOC1OC(=O)CC1NC(=O)C1CCCN1C(=O)C(NC(=O)c1ccc(N)c(Cl)c1)C(C)(C)C (centres undefined) (library stock concentration (final ~1000-fold dilution): 10 mM),NF-kB SEAP reporter activity,RAW-Dual [2]; agonist: LPS (TLR4) 0.1 ug/mL,0.973
same,NF-kB SEAP reporter activity,RAW-Dual [2]; [6],1
same,NF-kB SEAP reporter activity,RAW-Dual [2]; [7],1
same,NF-kB SEAP reporter activity,RAW-Dual [2]; [8],0.976
N#CC1CC2CC2N1C(=O)C(N)C12CC3CC(CC(O)(C3)C1)C2 (centres undefined),NF-kB SEAP reporter activity,RAW-Dual [1]; [4],0.914
same,NF-kB SEAP reporter activity,RAW-Dual [1]; [5],0.875
N#CC1CC2CC2N1C(=O)C(N)C12CC3CC(CC(O)(C3)C1)C2 (centres undefined) (library stock concentration (final ~1000-fold dilution): 10 mM),NF-kB SEAP reporter activity,RAW-Dual [2]; agonist: LPS (TLR4) 0.1 ug/mL,1.1
same,NF-kB SEAP reporter activity,RAW-Dual [2]; [6],0.964
same,NF-kB SEAP reporter activity,RAW-Dual [2]; [7],0.892
same,NF-kB SEAP reporter activity,RAW-Dual [2]; [8],1.05
CCn1c(-c2nonc2N)nc2c(C#CC(C)(C)O)ncc(OCC3CCCNC3)c21 (centres undefined) (library stock concentration (final ~1000-fold dilution): 10 mM),NF-kB SEAP reporter activity,RAW-Dual [2]; agonist: LPS (TLR4) 0.1 ug/mL,1.91
same,NF-kB SEAP reporter activity,RAW-Dual [2]; [6],0.943
same,NF-kB SEAP reporter activity,RAW-Dual [2]; [7],1.73
same,NF-kB SEAP reporter activity,RAW-Dual [2]; [8],1.89
CCn1c(-c2nonc2N)nc2c(C#CC(C)(C)O)ncc(OCC3CCCNC3)c21 (centres undefined),NF-kB SEAP reporter activity,RAW-Dual [1]; [4],1.87
same,NF-kB SEAP reporter activity,RAW-Dual [1]; [5],1.95
CC(C)Cc1ccc(C(C)C(=O)O)cc1.NCCCCC(N)C(=O)O (centres undefined) (library stock concentration (final ~1000-fold dilution): 10 mM water),NF-kB SEAP reporter activity,RAW-Dual [2]; agonist: LPS (TLR4) 0.1 ug/mL,1.42
same,NF-kB SEAP reporter activity,RAW-Dual [2]; [6],1.2
same,NF-kB SEAP reporter activity,RAW-Dual [2]; [7],1.54
same,NF-kB SEAP reporter activity,RAW-Dual [2]; [8],1.39
CC(C)Cc1ccc(C(C)C(=O)O)cc1.NCCCCC(N)C(=O)O (centres undefined),NF-kB SEAP reporter activity,"RAW-Dual [1]; library stock concentration (final ~1000-fold dilution): 10 mM water, cytotoxicity flag (confluency mask): not cytotoxic, agonist: Imiquimod (TLR7) […]",0.969
same,NF-kB SEAP reporter activity,"RAW-Dual [1]; library stock concentration (final ~1000-fold dilution): 10 mM water, cytotoxicity flag (confluency mask): not cytotoxic, agonist: MPLA (TLR4) […]",1.08
CCCCc1nc2cc(/C=C/C(=O)NO)ccc2n1CCN(CC)CC,NF-kB SEAP reporter activity,RAW-Dual [1]; [9],2.43
same,NF-kB SEAP reporter activity,RAW-Dual [1]; [10],2.67
CCCCc1nc(-c2ccc(OCCCN(CC)CC)cc2)cn1-c1ccc(Oc2ccc(Cl)cc2)cc1 (library stock concentration (final ~1000-fold dilution): 10 mM),NF-kB SEAP reporter activity,RAW-Dual [3]; agonist: LPS (TLR4) 0.1 ug/mL,0.281
same,NF-kB SEAP reporter activity,RAW-Dual [3]; [6],0.683
same,NF-kB SEAP reporter activity,RAW-Dual [3]; [7],0.225
same,NF-kB SEAP reporter activity,RAW-Dual [3]; [8],0.192
CCCCc1nc(-c2ccc(OCCCN(CC)CC)cc2)cn1-c1ccc(Oc2ccc(Cl)cc2)cc1,NF-kB SEAP reporter activity,RAW-Dual [1]; [9],1.53
same,NF-kB SEAP reporter activity,RAW-Dual [1]; [10],1.02
CCCCc1nc2cc(/C=C/C(=O)NO)ccc2n1CCN(CC)CC (library stock concentration (final ~1000-fold dilution): 10 mM),NF-kB SEAP reporter activity,RAW-Dual [3]; agonist: LPS (TLR4) 0.1 ug/mL,4.93
same,NF-kB SEAP reporter activity,RAW-Dual [3]; [6],1.54
same,NF-kB SEAP reporter activity,RAW-Dual [3]; [7],0.93
same,NF-kB SEAP reporter activity,RAW-Dual [3]; [8],1.99
CN1C2CCC1CC(OC(c1ccccc1)c1ccccc1)C2.CS(=O)(=O)O (centres undefined) (library stock concentration (final ~1000-fold dilution): 10 mM),NF-kB SEAP reporter activity,RAW-Dual [2]; agonist: LPS (TLR4) 0.1 ug/mL,1.24
same,NF-kB SEAP reporter activity,RAW-Dual [2]; [6],0.721
same,NF-kB SEAP reporter activity,RAW-Dual [2]; [7],0.896
same,NF-kB SEAP reporter activity,RAW-Dual [2]; [8],1.02
CN1C2CCC1CC(OC(c1ccccc1)c1ccccc1)C2.CS(=O)(=O)O (centres undefined),NF-kB SEAP reporter activity,RAW-Dual [1]; [4],1.89
same,NF-kB SEAP reporter activity,RAW-Dual [1]; [5],1.29
CC(NC(=O)CCC(F)(F)F)C(=O)NC1C(=O)N(CCO)c2ncccc2-c2ccccc21 (centres undefined),NF-kB SEAP reporter activity,RAW-Dual [1]; [4],0.822
same,NF-kB SEAP reporter activity,RAW-Dual [1]; [5],1.06
